PubChem BioAssay (NCATS)
Inconclusive results are not listed. Calls of active or inactive are those of the source. Unless noted, calls follow the shape of the dose curve; as a rule, active = well fitted curve in the direction sought with a large enough effect; inconclusive = small, poorly fitted or top-dose-only effect, or another doubt; inactive = no such curve, though single readings can be large; an effect the other way counts as inactive or inconclusive.

How the values were obtained:
[1] = qHTS to identify inhibitors of the type 1 interferon - major histocompatibility complex class I in skeletal muscle: primary screen against the NCATS Mechanism Interrogation Plate v5.0 (MIPE) Libary (AID 1347411); also: nearly all actives have a fitted effect of over 65% in size; also: potency is read from the fitted curve at half-maximal effect
Procedure, shortened: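 IFN-beta-driven (4 ng/ml) HLA-B-HiBit expression in CRISPR-tagged C25cl48 myoblasts; compounds 11-pt, 1:3, max 46 uM, 24 hr exposure; lytic NanoLuc complementation luminescence.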

[2] = Primary qHTS for inhibitors of nuclear receptor binding SET domain protein 2 (NSD2) in an isogenic RCH-ACV NSD2 p.E1099K mutant (9B) (AID 1645876); also: nearly all actives have a fitted effect of over 70% in size; also: potency is read from the fitted curve at half-maximal effect
[3] = Primary qHTS for inhibitors of nuclear receptor binding SET domain protein 2 (NSD2) in an RCH-ACV wild type WT cells (2C) (AID 1645877); also: nearly all actives have a fitted effect of over 70% in size; also: potency is read from the fitted curve at half-maximal effect
[4] = molecular target: Glutathione peroxidase 1 (Homo sapiens) (UniProt P07203); test: Primary qHTS Assay for Inhibitors of Recombinant Selenoprotein Glutathione Peroxidase 1 (GPX1) (AID 1845191); also: nearly all actives have a fitted effect of over 65% in size
Sequence of Glutathione peroxidase 1 (Homo sapiens) (P07203 whole entry, looked up): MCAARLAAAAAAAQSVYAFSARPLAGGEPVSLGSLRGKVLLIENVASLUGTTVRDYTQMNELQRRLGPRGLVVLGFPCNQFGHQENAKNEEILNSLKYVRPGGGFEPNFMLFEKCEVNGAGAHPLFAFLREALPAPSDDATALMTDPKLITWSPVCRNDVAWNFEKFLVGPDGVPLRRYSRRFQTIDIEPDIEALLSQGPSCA
Procedure, shortened: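 GPX1 10 nM, GR 100 nM, GSH 1 mM, NADPH 0.5 mM, CHP 0.5 mM (final). 30-min cpd preincubation, RT. Ex340/Em450 read t=0, t=15 min.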

[5] = qHTS drug screen for cell cycle checkpoint inhibitors in PARPi-resistant BRCA-mutant ovarian cancer cell lines. (AID 1963452; calls by dose curve; also: potency is read from the fitted curve at half-maximal effect); conditions: PEO1/OlaR viability, CellTiter-Glo luminescence, 96 h; for Z-AUC: stronger effect = lower value
Procedure, shortened: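 PEO1, PEO4 and PEO1/OlaR ovarian cancer cells, 600 per well, exposed 96 h at 37C to a dilution series. Viability read by CellTiter-Glo luminescence, normalized to DMSO and empty wells; activity summarized as Z-AUC.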

[6] = molecular target: Phospholipid hydroperoxide glutathione peroxidase GPX4 (Homo sapiens) (UniProt P36969); test: Primary qHTS Assay for Inhibitors of Recombinant Selenoprotein Glutathione Peroxidase 4 (GPX4) (AID 1845192); conditions: outcome: dose series up to 50 µM unless noted; also: nearly all actives have a fitted effect of over 65% in size; also: potency is read from the fitted curve at half-maximal effect
Sequence of Phospholipid hydroperoxide glutathione peroxidase GPX4 (Homo sapiens) (P36969 whole entry, looked up): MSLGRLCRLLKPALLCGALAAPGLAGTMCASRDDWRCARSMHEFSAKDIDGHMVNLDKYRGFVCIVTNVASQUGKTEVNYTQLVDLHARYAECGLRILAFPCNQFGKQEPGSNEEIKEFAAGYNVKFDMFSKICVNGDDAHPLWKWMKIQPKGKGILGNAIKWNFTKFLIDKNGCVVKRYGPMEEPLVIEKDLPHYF
Procedure, shortened: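 qHTS, GR-coupled: GPX4 200 nM + cpd 30 min RT → GSH 1 mM, NADPH 0.5 mM, GR 100 nM → CHP 0.5 mM start; fluor 340/450 at t0 and t15 min; no-enzyme wells as control.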

[7] = NCATS anti-infectives library activity on HEK293 viability as a counter-qHTS vs the C. elegans viability qHTS (AID 1745854);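 also: HEK293 cells exposed to compounds for 24 hr before the viability read; % is scaled to controls: 0 for no effect and ±100 for the full control effect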
Procedure, shortened: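 Compound titrations (final up to 41.7 uM) were incubated with HEK293 cells for 24 hr at 37C under 5% CO2. Viable cells were quantified with CellTiter-Glo after 10 min at ambient temperature.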

[8] = NCATS anti-infectives library activity on the primary C. elegans qHTS viability assay (AID 1745855; calls by dose curve; also: potency is read from the fitted curve at half-maximal effect)
Procedure, shortened: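 Titration-based screen in worms: eggs hatched overnight in M9, L1 larvae fed TOP10 capsules in S medium with compound, incubated 21 °C for 7 days; fluorescent objects gated by size and intensity at days 0, 3 and 7.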

[9] = measured here: PEO1 parental Z-AUC

Row | Structure (SMILES) | Potency [1] | Potency [2] | Potency [3] | Potency [4] | Z-AUC [5] | Z-AUC [5, 9] | Z-AUC ([5]; measured here: PEO4 Z-AUC) | Potency [6] | Potency [5] | Potency [7] | Potency [8]
1 | O=C(O)CCCCN(CCc1ccccc1OCc1ccc(CCc2ccccc2)cc1)Cc1ccc(C(=O)O)cc1 | inactive | inactive | inactive | inactive | 0.163 (inactive) | 0.492 | 0.773 |  |  |  | 
2 | N=C1S/C(=C\c2ccc(-c3ccc4c(c3)C(=O)NC4=O)o2)C(=O)N1c1ccc(Br)cc1 | inactive | inactive | inactive | inactive | 0.761 (inactive) | 0.782 | 0.462 |  |  |  | 
3 | CN[C@@H](C)C(=O)N[C@H](C(=O)N1CCC[C@H]1C(=O)Nc1sc(-c2ncco2)nc1-c1ccccc1)C1CCCCC1 | inactive | inactive | inactive | inactive | 1.87 (inactive) | 0.246 | 0.302 |  |  |  | 
4 | C=CC(=O)N1CCC(C2CCNc3c(C(N)=O)c(-c4ccc(Oc5ccccc5)cc4)nn32)CC1 (stereo unspecified) | inactive | 14800 nM (active) | 6610 nM (active) | inactive | -0.181 (inactive) | -0.23 | -0.000619 | inactive |  |  | 
5 | O=C(O)CNC(=O)c1nc(Cl)c2ccccc2c1O | inactive | inactive | inactive | inactive | -0.321 (inactive) | -0.207 | -0.202 |  |  |  | 
6 | O=C(NCc1ccccc1)[C@H](Cc1ccccc1)NC(=O)[C@H]1O[C@@H]1C(=O)NCCc1ccc(O)cc1 | inactive | 23500 nM (active) | 18600 nM (active) | inactive | 1.49 (inactive) | 0.636 | 0.423 | inactive |  |  | 
7 | CC(C)(C)c1[nH]cnc1/C=c1\[nH]c(=O)/c(=C/c2ccccc2)[nH]c1=O | inactive | 118 nM (active) | 118 nM (active) | inactive |  | -2.5 | -2.52 |  | 174 nM (active) |  | 
8 | O=C1NC(=O)/C(=C\c2ccc(-c3ccc(F)cc3)o2)S1 | inactive | inactive | inactive | inactive | 0.0775 (inactive) | 0.696 | 0.899 |  |  |  | 
9 | C/C=C1\NC(=O)[C@H]2CSSCC/C=C\[C@H](CC(=O)N[C@H](C(C)C)C(=O)N2)OC(=O)[C@H](C(C)C)NC1=O | 10.4 nM (active) | 7.4 nM (active) | 6.6 nM (active) | inactive |  | -3.43 | -3.56 |  | 4.9 nM (active) |  | 
10 | C[C@H](NC(=O)CCC(F)(F)F)C(=O)N[C@@H]1C(=O)N(CCO)c2ncccc2-c2ccccc21 | inactive | inactive | inactive | inactive | -0.268 (inactive) | 0.166 | -0.664 | inactive |  |  | 
11 | CC(C)n1cc(-c2ccc3c(c2)N(C)CC3)c2c(NS(=O)(=O)c3ccn(C)n3)ccnc21 | inactive | inactive | inactive | inactive | 1.52 (inactive) | 0.948 | 0.671 |  |  |  | 
12 | Cc1ccc(-c2nc(N)nc3c2nnn3Cc2cccc(CO[C@H]3CCOC3)n2)o1 | inactive | inactive | inactive | inactive | -1.33 (inactive) | -0.982 | -1.11 |  |  |  | 
13 | O=C(Nc1cnn2ccc(N3CCC[C@@H]3c3cc(F)ccc3F)nc12)N1CC[C@H](O)C1 | inactive | inactive | inactive | inactive | 1.28 (inactive) | 1.7 | 1.78 | inactive |  |  | 
14 | CCOc1ccc(Cc2cc([C@@H]3O[C@H](CO)[C@@H](O)[C@H](O)[C@H]3O)ccc2Cl)cc1 | inactive | inactive | inactive | inactive | 1.26 (inactive) | 1.31 | 1.52 | inactive |  |  | 
15 | CC1Cc2ccccc2N1C(=O)Cc1nc(N2CCOCC2)cc(=O)[nH]1 (stereo unspecified) | inactive | 5250 nM (active) | 4680 nM (active) | inactive | -1.34 (inactive) | -0.404 | -0.574 |  |  |  | 
16 | C=CCNC1=C2CC(C)CC(OC)C(O)C(C)/C=C(\C)C(OC(N)=O)C(OC)/C=C/C=C(\C)C(=O)NC(=CC1=O)C2=O (stereo unspecified) | 58.7 nM (active) | 1320 nM (active) | 1320 nM (active) | inactive | -0.25 (inactive) | -0.657 | -0.0403 |  |  |  | 
17 | CC(=O)N1CCN(c2ccc(NC(=O)Cc3cnc(-c4ccnc(F)c4)c(C)c3)nc2)CC1 | inactive | inactive | inactive | inactive | 1.31 (inactive) | 1.23 | 0.947 | inactive |  |  | 
18 | O=C(O)C[C@H]1CCc2c1[nH]c1ccc(OCc3ccc(C4CCCC4)c(C(F)(F)F)c3)cc21 | inactive | inactive | inactive | inactive | 1.56 (inactive) | 0.981 | 0.948 |  |  |  | 
19 | CNCCCOc1cc(F)c(-c2c(Cl)nc3ncnn3c2N[C@@H](C)C(F)(F)F)c(F)c1 | inactive | 66.1 nM (active) | 46.8 nM (active) | inactive |  | -1.35 | -1.7 | inactive | 155 nM (active) |  | 
20 | CNC(=O)Cn1cc(-c2ccc3c(c2)C(F)CC32NC(=O)N(CC(=O)N(Cc3ccc(F)cc3)C(C)C(F)(F)F)C2=O)cn1 (stereo unspecified) | inactive | 83.3 nM (active) | 132 nM (active) | inactive | 0.772 (inactive) | 0.67 | 0.562 | inactive |  |  | 
21 | CN1CCCN(C(=O)c2cccc(-c3ccc(/C=C4/C(=O)Nc5ccc(Cl)cc54)o3)c2)CC1 | 8290 nM (active) | 186 nM (active) | 166 nM (active) | inactive | 0.657 (inactive) | -0.436 | -0.635 | inactive |  |  | 
22 | CC(=O)c1ccc2c(c1)c1cc(C(C)=O)ccc1n2CCNC(C)C | 1470 nM (active) | 742 nM (active) | 662 nM (active) |  |  | -1.63 | -1.42 | 16100 nM (active) | 1550 nM (active) |  | 
23 | CC(=O)N1c2ccc(-c3ccc(C(=O)O)cc3)cc2[C@H](Nc2ccc(Cl)cc2)C[C@@H]1C | inactive | 93.4 nM (active) |  | inactive | -0.689 (inactive) | -0.385 | -0.741 |  |  | inactive | 23000 nM (active)
24 | CN(C)C/C=C/C(=O)Nc1cc2c(Nc3ccc(F)c(Cl)c3)ncnc2cc1O[C@H]1CCOC1 | 16500 nM (active) | 2350 nM (active) | 1860 nM (active) | inactive | -1.12 (inactive) | -0.735 | -1.62 |  |  |  | 
25 | COc1ccc(-c2oc3c(CC=C(C)C)c(OC4O[C@H](CO)[C@@H](O)[C@H](O)[C@H]4O)cc(O)c3c(=O)c2OC2O[C@@H](C)[C@H](O)[C@@H](O)[C@H]2O)cc1 (stereo partly specified) | inactive | inactive | inactive |  | 0.153 (inactive) | 0.0996 | 0.222 | inactive |  |  | 
26 | CC1(C)CCC2(CC1)N[C@@H](C(=O)N[C@@H]1CC[C@@H](C(N)=O)OC1)[C@H](c1ccnc(Cl)c1F)[C@]21C(=O)Nc2cc(Cl)ccc21 | 17900 nM (active) | 319 nM (active) | 201 nM (active) |  | -0.537 (inactive) | -0.326 | -0.309 | inactive |  |  | 
27 | CC(C)(O)c1coc(S(=O)(=O)NC(=O)Nc2c3c(cc4c2CCC4)CCC3)c1 | inactive | inactive | inactive |  | -0.755 (inactive) | -0.798 | -1 |  |  |  | 
28 | CCN1C(=O)CNc2ncc(-c3ccc(-c4ncn[nH]4)nc3C)nc21 | 2940 nM (active) | 833 nM (active) | 742 nM (active) |  | 0.377 (inactive) | 0.759 | 0.275 |  |  |  | 
29 | Cc1nc(NC(=O)N2CCC[C@H]2C(N)=O)sc1-c1csc(C(C)(C)C)n1 | inactive | 5250 nM (active) | 4680 nM (active) |  | 0.111 (inactive) | 0.231 | 0.403 | inactive |  |  | 
